In all, about 5,500 compounds went through this assay and about 2,000 (36%) were called active. Not shown: some 18% with an inconclusive outcome. No stated cut-off is given here; in the data, active means normalized growth mostly below about 0.91 (no sharp cut-off); inconclusive means no clear call, values can overlap the other calls; inactive means mostly above about 0.92. Some of the results follow.
Assay: chemical genetic growth profiling, strain panel (AID 1159580);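 further: tested at 20 µM; growth read once vehicle control cultures reached saturation at 30 °C; 1 = growth at the plate median or of vehicle wells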
Details: growth OD

Measured: normalized growth

O=S1OCC2C(CO1)C1(Cl)C(Cl)=C(Cl)C2(Cl)C1(Cl)Cl (centres undefined)
active: S. cerevisiae deletion strains, locus YNL307C, strain MCK1, stronger effect = lower value 0.885 | S. cerevisiae deletion strains, locus YOR270C, strain vph1, stronger effect = lower value 0.633
inactive: S. cerevisiae deletion strains, locus YJR043C, strain POL32, stronger effect = lower value 0.96 | S. cerevisiae deletion strains, locus YJR075W, strain HOC1, stronger effect = lower value 0.986 | S. cerevisiae deletion strains, locus YKL009W, strain mrt4, stronger effect = lower value 0.947 | S. cerevisiae deletion strains, locus YKL068W, stronger effect = lower value 0.964 | S. cerevisiae deletion strains, locus YKL085W, strain MDH1 (second series), stronger effect = lower value 0.982 | S. cerevisiae deletion strains, locus YKL085W, strain MDH1, stronger effect = lower value 0.982 | S. cerevisiae deletion strains, locus YKL160W, strain elf1, stronger effect = lower value 0.953 | S. cerevisiae deletion strains, locus YKL190W, strain CNB1, stronger effect = lower value 1 | S. cerevisiae deletion strains, locus YKR001C, strain vps1, stronger effect = lower value 0.975 | S. cerevisiae deletion strains, locus YKR026C, strain gcn3, stronger effect = lower value 0.987 | S. cerevisiae deletion strains, locus YKR091W, strain srl3, stronger effect = lower value 0.991 | S. cerevisiae deletion strains, locus YLL001W, strain dnm1, stronger effect = lower value 0.99 | S. cerevisiae deletion strains, locus YLL026W, stronger effect = lower value 1 | S. cerevisiae deletion strains, locus YLL041C, strain sdh2, stronger effect = lower value 0.992 | S. cerevisiae deletion strains, locus YLR027C, strain aat2, stronger effect = lower value 0.961 | S. cerevisiae deletion strains, locus YLR039C, strain RIC1, stronger effect = lower value 1.06 | S. cerevisiae deletion strains, locus YLR058C, strain SHM2, stronger effect = lower value 0.979 | S. cerevisiae deletion strains, locus YLR102C, strain apc9, stronger effect = lower value 0.973 | S. cerevisiae deletion strains, locus YLR221C, strain rsa3, stronger effect = lower value 0.931 | S. cerevisiae deletion strains, locus YLR258W, strain gsy2, stronger effect = lower value 0.973 | S. cerevisiae deletion strains, locus YLR262C, strain YPT6 (second series), stronger effect = lower value 1.06 | S. cerevisiae deletion strains, locus YLR262C, strain YPT6, stronger effect = lower value 1.05 | S. cerevisiae deletion strains, locus YLR268W, strain sec22, stronger effect = lower value 0.97 | S. cerevisiae deletion strains, locus YLR320W, strain mms22, stronger effect = lower value 0.961 | S. cerevisiae deletion strains, locus YLR330W, strain CHS5, stronger effect = lower value 0.984 | S. cerevisiae deletion strains, locus YLR342W, strain FKS1 (second series), stronger effect = lower value 0.872 | S. cerevisiae deletion strains, locus YLR342W, strain FKS1, stronger effect = lower value 0.991 | S. cerevisiae deletion strains, locus YLR357W, strain rsc2, stronger effect = lower value 0.996 | S. cerevisiae deletion strains, locus YLR370C, strain arc18, stronger effect = lower value 0.997 | S. cerevisiae deletion strains, locus YLR371W, strain rom2, stronger effect = lower value 0.949 | S. cerevisiae deletion strains, locus YLR384C, strain iki3, stronger effect = lower value 1 | S. cerevisiae deletion strains, locus YLR418C, strain cdc73, stronger effect = lower value 0.946 | S. cerevisiae deletion strains, locus YML016C, strain PPZ1, stronger effect = lower value 0.991 | S. cerevisiae deletion strains, locus YML032C, strain rad52, stronger effect = lower value 0.974 | S. cerevisiae deletion strains, locus YML120C, strain ndi1, stronger effect = lower value 0.983 | S. cerevisiae deletion strains, locus YML124C, strain tub3, stronger effect = lower value 0.976 | S. cerevisiae deletion strains, locus YMR058W, strain fet3, stronger effect = lower value 0.976 | S. cerevisiae deletion strains, locus YMR078C, strain ctf18, stronger effect = lower value 0.977 | S. cerevisiae deletion strains, locus YMR125W, strain sto1, stronger effect = lower value 0.998 | S. cerevisiae deletion strains, locus YMR129W, stronger effect = lower value 0.992 | S. cerevisiae deletion strains, locus YMR205C, strain PFK2, stronger effect = lower value 0.91 | S. cerevisiae deletion strains, locus YMR223W, strain ubp8, stronger effect = lower value 0.955 | S. cerevisiae deletion strains, locus YMR231W, strain pep5, stronger effect = lower value 0.97 | S. cerevisiae deletion strains, locus YMR263W, strain SAP30, stronger effect = lower value 0.946 | S. cerevisiae deletion strains, locus YMR307W, strain GAS1, stronger effect = lower value 0.978 | S. cerevisiae deletion strains, locus YNL067W, strain RPL9B, stronger effect = lower value 0.981 | S. cerevisiae deletion strains, locus YNL071W, strain lat1, stronger effect = lower value 0.966 | S. cerevisiae deletion strains, locus YNL128W, strain TEP1, stronger effect = lower value 0.975 | S. cerevisiae deletion strains, locus YNL153C, strain GIM3, stronger effect = lower value 0.987 | S. cerevisiae deletion strains, locus YNL209W, strain ssb2, stronger effect = lower value 0.991 | S. cerevisiae deletion strains, locus YNL233W, strain BNI4, stronger effect = lower value 1 | S. cerevisiae deletion strains, locus YNL248C, strain rpa49, stronger effect = lower value 0.992 | S. cerevisiae deletion strains, locus YNL250W, strain rad50, stronger effect = lower value 0.957 | S. cerevisiae deletion strains, locus YNL271C, strain bni1, stronger effect = lower value 0.971 | S. cerevisiae deletion strains, locus YNL298W, strain CLA4, stronger effect = lower value 0.946 | S. cerevisiae deletion strains, locus YNL322C, strain KRE1 (second series), stronger effect = lower value 0.986 | S. cerevisiae deletion strains, locus YNL322C, strain KRE1, stronger effect = lower value 0.978 | S. cerevisiae deletion strains, locus YNR049C, strain mso1, stronger effect = lower value 0.997 | S. cerevisiae deletion strains, locus YNR052C, strain pop2, stronger effect = lower value 0.968 | S. cerevisiae deletion strains, locus YOL006C, strain TOP1, stronger effect = lower value 0.822 | S. cerevisiae deletion strains, locus YOL012C, strain htz1 0.777 | S. cerevisiae deletion strains, locus YOL147C, strain pex11, stronger effect = lower value 0.991 | S. cerevisiae deletion strains, locus YOR001W, strain rrp6, stronger effect = lower value 0.978 | S. cerevisiae deletion strains, locus YOR061W, strain CKA2, stronger effect = lower value 0.987 | S. cerevisiae deletion strains, locus YOR069W, strain VPS5, stronger effect = lower value 0.979 | S. cerevisiae deletion strains, locus YOR070C, strain gyp1, stronger effect = lower value 0.979 | S. cerevisiae deletion strains, locus YOR080W, strain dia2, stronger effect = lower value 0.991 | S. cerevisiae deletion strains, locus YOR083W, strain WHI5, stronger effect = lower value 0.942 | S. cerevisiae deletion strains, locus YOR106W, strain vam3, stronger effect = lower value 0.884 | S. cerevisiae deletion strains, locus YOR136W, strain idh2, stronger effect = lower value 0.98 | S. cerevisiae deletion strains, locus YOR144C, strain elg1, stronger effect = lower value 0.984 | S. cerevisiae deletion strains, locus YOR184W, strain ser1, stronger effect = lower value 0.887 | S. cerevisiae deletion strains, locus YOR265W, strain rbl2, stronger effect = lower value 0.993 | S. cerevisiae deletion strains, locus YOR290C, strain snf2, stronger effect = lower value 0.937 | S. cerevisiae deletion strains, locus YOR316C, strain cot1, stronger effect = lower value 0.975 | S. cerevisiae deletion strains, locus YPL051W, strain arl3, stronger effect = lower value 0.988 | S. cerevisiae deletion strains, locus YPL055C, strain LGE1, stronger effect = lower value 0.974 | S. cerevisiae deletion strains, locus YPL078C, strain atp4, stronger effect = lower value 0.987 | S. cerevisiae deletion strains, locus YPL106C, strain sse1, stronger effect = lower value 0.993 | S. cerevisiae deletion strains, locus YPL240C, strain hsp82, stronger effect = lower value 0.991 | S. cerevisiae deletion strains, locus YPL241C, strain CIN2, stronger effect = lower value 0.985 | S. cerevisiae deletion strains, locus YPR119W, strain clb2, stronger effect = lower value 0.976 | S. cerevisiae deletion strains, locus YPR141C, strain kar3, stronger effect = lower value 0.98 | S. cerevisiae deletion strains, locus YPR163C, strain tif3, stronger effect = lower value 0.978 | S. cerevisiae deletion strains, locus YPR167C, strain met16, stronger effect = lower value 0.971 | S. cerevisiae deletion strains, strain wtn01, stronger effect = lower value 0.954 | S. cerevisiae strains, strain wild type, stronger effect = lower value 0.987
